# An excerpt weighted towards active compounds, which were near 3.4% of everything screened.
# ADAM17 inh: ADAM17 inhibitors, primary screen, biochemical, QFRET; Disintegrin and metalloproteinase domain-containing protein 17 (Homo sapiens), P78536; recombinant ADAM17, EDANS/DABCYL FRET peptide cleavage; inhibition, % at 6.95 µM; 370,000 tested, 0.83% active; AID 720648, 2013;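 active means inhibition above the mean of compounds lying between control limits plus 3 SD, set per campaign, cut at about 8.5% in these data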;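 further: 0% = DMSO-only wells as the low control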
# proKLK7 act: proKLK7 zymogen activators, primary screen, biochemical, fluorescence intensity | activation, % at 7 µM | 370,000 tested, 0.9% active | purified proKLK7, EDANS-DABCYL substrate fluorescence; 100% is mature enzyme control, 0% vehicle;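 active means activation above the mean of all tested compounds plus 3 SD, computed per campaign excluding outliers beyond control limits, cut at about 13% in these data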
# HGIII-sPLA2 inh: human group III sPLA2 inhibitors, primary screen, biochemical, QFRET, BODIPY PC-A2 liposome substrate; Group 3 secretory phospholipase A2 (Homo sapiens), Q9NZ20; QFRET BODIPY PC-A2 liposome hydrolysis, fluorescence; inhibition, % at 12.2 µM; 370,000 tested, 0.56% active;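 active means inhibition above mean plus 3 SD of compounds lying within the high and low control bounds, cut at about 19% in these data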;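 further: 0% = median of test compound wells and 100% = no enzyme DMSO wells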
# PLCb3 inh: human PLC-beta3 inhibitors, primary screen, biochemical, fluorescence. 1-phosphatidylinositol 4,5-bisphosphate phosphodiesterase beta-3 (Homo sapiens), Q01970. Purified PLC-beta3, fluorogenic substrate. inhibition, % at 12.2 µM. 370,000 tested, 0.18% active. AID 720704, 2013; in the data active means inhibition above about 11%;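 further: 0% = median of compound wells on plate and 100% = full blocker control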
# ADAM10 inh: human ADAM10 inhibitors, primary screen, biochemical, QFRET, HTS; recombinant ADAM10, EDANS/DABCYL FRET peptide cleavage, 3 h; Disintegrin and metalloproteinase domain-containing protein 10 (Homo sapiens), O14672; 370,000 tested, 0.62% active; inhibition, % at 7 µM;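 active means inhibition above a per-campaign cutoff equal to the mean of compounds falling between control-based bounds plus 3 SD, cut at about 20% in these data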;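 further: 0% = DMSO wells while the 100% control is not disclosed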
# Target sequence (O14672 214-748 limits assumed): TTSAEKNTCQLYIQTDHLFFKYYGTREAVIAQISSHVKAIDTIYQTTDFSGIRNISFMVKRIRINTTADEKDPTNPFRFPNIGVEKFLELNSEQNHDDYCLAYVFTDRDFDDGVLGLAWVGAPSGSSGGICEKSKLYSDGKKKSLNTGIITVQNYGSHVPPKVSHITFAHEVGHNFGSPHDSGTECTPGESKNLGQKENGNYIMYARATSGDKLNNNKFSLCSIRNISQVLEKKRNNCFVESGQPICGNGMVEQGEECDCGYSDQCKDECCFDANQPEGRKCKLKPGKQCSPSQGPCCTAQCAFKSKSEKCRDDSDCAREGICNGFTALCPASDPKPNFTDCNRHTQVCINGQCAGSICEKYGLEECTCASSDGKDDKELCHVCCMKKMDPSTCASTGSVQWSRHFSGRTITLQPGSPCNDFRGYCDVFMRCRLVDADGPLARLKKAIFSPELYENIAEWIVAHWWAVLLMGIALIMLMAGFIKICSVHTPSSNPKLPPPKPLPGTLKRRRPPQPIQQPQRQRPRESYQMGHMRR
# PLCg1 inh: PLC-gamma1 enzyme inhibitors, primary screen, biochemical, fluorescence, purified enzyme; 1-phosphatidylinositol 4,5-bisphosphate phosphodiesterase gamma-1 (Homo sapiens), P19174; 370,000 tested, 0.84% active; fluorogenic substrate; inhibition, % at 12.2 µM; in the data active means inhibition above about 9.5%
# KLK7 act conf: proKLK7 zymogen activators, confirmation, biochemical, fluorescence intensity, triplicate. shares compounds with proKLK7 act. purified proKLK7, EDANS-DABCYL substrate fluorescence; scaled: vehicle 0, mature enzyme 100. activation, % at 7 µM. 3,200 tested, 68% active. AID 686949, 2013;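 active means activation, as change over the incubation, above the mean of all tested compounds plus 3 SD, cut at about 13% in these data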
# EDANS interfere: EDANS-DABCYL substrate optical interference, artefact control for kallikrein-7 zymogen activator project, biochemical, fluorescence intensity, high throughput | activation, % at 7 µM | 3,200 tested, 80% active | AID 686952, 2013 | shares compounds with proKLK7 act | no enzyme, 4 h; solvent 0%, active enzyme control 100%;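 active means activation above the all-compound mean plus 3 SD, ignoring values outside control-based bounds, cut at about 4.8% in these data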;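 further: value is the 4 h activation minus the activation read at time zero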
# K7 EDANS ctr: counter-screen for kallikrein-7 activators: EDANS-DABCYL interference, dose response | shares compounds with proKLK7 act | EDANS-DABCYL peptide fluorescence interference, no enzyme | EC50, µM | 250 tested, 20% active;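 active means compounds that raise the fluorescence signal in this interference counterscreen, with EC50 at or below 10 µM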;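 further: intact quenched peptide substrate alone read at 355 nm excitation and 520 nm emission; signal is fluorescence gain from T0 to T4 after four hours at room temperature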
# * marks the source's active call; other numbers are inactive results; i = inactive; / = no result shown.
SMILES,ADAM17 inh,proKLK7 act,HGIII-sPLA2 inh,PLCb3 inh,ADAM10 inh,PLCg1 inh,KLK7 act conf,EDANS interfere,others
COc1ccc(Cn2c(NC(=O)c3ccccc3)nc(Cc3ccccc3)c2-c2ccccc2)c(OC)c1,3,-12,4,-23,-5,-14,/,/,
COc1ccc(OC(=O)c2cccc([N+](=O)[O-])c2)c(C(=O)/C=C/c2cccs2)c1,-6,25*,-6,-50,-12,-27,20*,15*,K7 EDANS ctr=i
CCOC(=O)C1=C(CSc2nc(-c3ccncc3)ccc2C#N)OC(N)=C(C#N)C1c1cccnc1 (stereo not given),-39,51*,-4,i,-134,-482,66*,72*,
COc1cc2c(cc1OC)-c1cc(OCc3cccnc3)nc(=O)n1CC2,i,61*,4,i,i,i,63*,65*,
C#CCNC(=O)c1cc2cccnc2nc1N,i,18*,2,-414,i,-345,46*,45*,
N#CC1c2ccccc2C=CN1C(=O)c1ccccc1 (stereo not given),-2,0,-5,-3,1,0,/,/,
Cc1ccc2nc(NC(=O)c3ccc(Cn4cc(Cl)cn4)o3)sc2c1,-64,57*,-40,-142,-166,-109,-100,-81,
OCCN1c2ccccc2CCc2ccccc21,2,0,0,-4,3,-1,/,/,
CS(=O)(=O)NN1C(=O)c2ccccc2NC1c1cccc2cccnc12 (stereo not given),-28,4,6,-83,-77,-79,/,/,
CCOC(=O)c1cc2nc(-c3ccco3)cc(C(F)(F)F)n2n1,-180,19*,-1,i,i,i,0,-2,
COC(=O)c1cc2c(c3c4cc(OC)ccc4n(S(=O)(=O)c4ccc(OC)cc4)c13)C(=O)N(Cc1ccc(C(F)(F)F)cc1)C2,-2,1,-1,-9,-9,-6,/,/,
COC(=O)[C@]12CCCCC=C1N(Cc1cccc3ccccc13)C(=O)[C@H](CC(=O)NCc1ccc(C)o1)C2,5,-1,-16,-1,14,1,/,/,
Cc1ccc(C(=O)NC(=S)NNC(=O)c2ccc([N+](=O)[O-])cc2)cc1,-3,0,7,-39,-3,-28,/,/,
CSc1ccc(/C=C/C(=O)OCC(=O)NC2CC2)cc1,-413,21*,5,-494,i,-373,23*,25*,
CSCCC(NC(=O)c1ccccc1Cl)C(=O)NNC(=O)c1ccccc1O (stereo not given),-29,-3,10,-32,-93,-33,/,/,
OC1CN=C2CCCc3c2n(c2ccc(Cl)cc32)C1 (stereo not given),-36,17*,6,-343,-116,-254,-38,-28,
Nc1c(C(=O)OCC(=O)Nc2ccc(Cl)cc2[N+](=O)[O-])[nH]c(=O)[nH]c1=O,-2,14*,4,-5,-6,4,136*,137*,
COc1ccc(C(=O)Nc2cc(OC)c(Cl)cc2Cl)cc1,0,0,2,1,0,2,/,/,
CN(C)C=Nc1ccc2nn(-c3ccccc3)nc2c1,-378,19*,-2,i,i,i,66*,69*,
CCOc1ccc(-c2cc(C(=O)NCCCN3CCN(CC)CC3)c3ccccc3n2)cc1,-385,57*,1,i,i,i,-17,-20,
Nc1ccc2c(c1)[nH]c(=O)c1ccccc12,-301,38*,14,i,i,i,49*,47*,
COC(=O)Cc1cc(=O)oc2cc(O)ccc12,i,50*,4,i,i,i,75*,69*,
O=C(c1cc(Cl)cc(Cl)c1)N1CCC(Oc2cccnc2)CC1,0,0,-6,0,-4,0,/,/,
O=C(Cc1ccc(NC(=O)C2CCN(C(=O)C3CCCC3)CC2)cc1)Nc1cccc(C(=O)N2CCCC2)c1,-5,1,-8,-1,-10,1,/,/,
Cc1nc2sc(C(=O)NCc3nccs3)c(N)c2c(C)c1Cl,-6,84*,3,-159,-26,-117,63*,68*,
SMILES,ADAM17 inh,proKLK7 act,HGIII-sPLA2 inh,PLCb3 inh,ADAM10 inh,PLCg1 inh,KLK7 act conf,EDANS interfere,others
Cc1cc(C)cc(NC(=O)N2CCC(c3nc4ccc(Cl)cc4[nH]3)CC2)c1,2,0,-11,-1,7,0,/,/,
Cc1cc(Cl)ccc1NC(=S)NCCCO,1,0,-6,1,5,3,/,/,
COC(=O)[C@@]1(C(C)C)N=C(c2cc(OC)c(OC)c(OC)c2)[C@]2(O1)C(=O)N(Cc1cn(-c3ccccc3)nn1)c1cccc(Cl)c12,-5,0,-6,1,-3,-2,/,/,
c1ccc(CNc2nc(Oc3ccncc3)c3sccc3n2)cc1,-218,15*,1,i,i,-410,10,4.9*,
CCOC(=O)C1CCN(c2cc3c(cc2NC(=O)c2ccccc2)n(C)c(=O)n3C)CC1,-10,20*,7,i,-39,-361,12,12*,
CCSc1ncc(Cl)c(C(=O)Nc2ccccc2Cl)n1,-7,0,9,-8,0,2,/,/,
CCN(CC)CCNC(=O)c1cc2c(=O)n(CC)c3ccccc3c2s1,-286,38*,-7,-223,i,-155,5,4,
CCc1cc2c(COC(=O)CCNS(=O)(=O)c3cccc(C(F)(F)F)c3)cc(=O)oc2cc1O,-486,48*,-42,i,i,i,56*,57*,
O=c1c2cc(N3CCOCC3)ccc2[nH]c(=S)n1CCc1ccccc1,-14,1,7,-286,-26,-177,/,/,
N=c1c(C(=O)NCC2CCCO2)cc2c(=O)n3ccccc3nc2n1Cc1ccco1 (stereo not given),-246,15*,0,i,i,i,41*,38*,
COC(=O)c1ccc2c(CCO)c[nH]c2c1,i,16*,-2,-461,i,-352,7,12*,
